TDP1 inh: qHTS Assay for Inhibitors of Tyrosyl-DNA Phosphodiesterase (TDP1); Tyrosyl-DNA phosphodiesterase 1 (Homo sapiens), Q9NUW8; recombinant TDP1, AlphaScreen DNA substrate cleavage; Potency, µM (highest dose often 130 µM), usual class: inhibitors; actives 0.28% (n = 350,000); further: nearly all actives have a fitted effect of over 40% in size
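Compounds were preincubated with Tdp1 (1 nM final) for 15 min at room temperature before substrate (15 nM final) started a 5 min reaction; beads (10 ug/ml final) were then added for 10 min before AlphaScreen detection.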
FEN1 inh: qHTS Assay for the Inhibitors of Human Flap endonuclease 1 (FEN1); P39748; Recombinant FEN1 flap cleavage, fluorescence, 15 min; Potency, µM (series often up to 114 µM), most hits filed as inhibitors; actives 0.35% (n = 390,000); further: nearly all actives have a fitted effect of over 65% in size
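Read-out was taken twice, immediately and after 15 min, following addition of 50 nM substrate to 10 nM FEN1 that had sat with test compound for 15 min at room temperature. Curves came from a four-parameter Hill model.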
RECQ1 inh: qHTS Assay for Inhibitors of RecQ-Like Dna Helicase 1 (RECQ1). RECQ1 DNA unwinding, red fluorescence kinetic read. Potency, µM (top dose mostly 57.3 µM), most hits filed as inhibitors. actives 0.54% (n = 240,000); further: nearly all actives have a fitted effect of over 30% in size
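50 nM RECQ1T1 preincubated 15 min with compound in Tris pH 8.0 buffer with MgCl2, DTT, Tween-20 and 2.5 ug/ml poly(dI-dC); started with 200 nM TAMRA/BHQ-2 forked duplex and 2 mM ATP. Unwinding read as fluorescence (525/598 nm), two reads 2 h apart.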
APEX1 inh: qHTS Assay for Inhibitors of the Human Apurinic/apyrimidinic Endonuclease 1 (APE1) | DNA repair nuclease/redox regulator APEX1 (Homo sapiens), P27695 | recombinant APE1, TAMRA/BHQ-2 abasic DNA cleavage fluorescence | Potency, µM (highest dose often 65.8 µM), usual class: inhibitors | actives 0.35% (n = 350,000); further: nearly all actives have a fitted effect of over 55% in size
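Enzyme (0.75 nM final) and test compound are incubated 15 min at room temperature before adding 50 nM quenched THF abasic-site duplex. Cleavage dequenches TAMRA, followed at 525/598 nm over three reads one minute apart.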
BLM helicase inh: qHTS Assay for Inhibitors of Bloom's syndrome helicase (BLM). RecQ-like DNA helicase BLM (Homo sapiens), P54132. recombinant BLM DNA unwinding, fluorescence dequenching. Potency, µM (titrated, usually from 56.1 µM), most hits filed as inhibitors. actives 0.2% (n = 350,000); further: nearly all actives have a fitted effect of over 35% in size
Of the large screens only hits and unclear results are named; the others gave an inactive call. In the library only some 0.92% were active in any assay of this set; here they are far more common. The call rests on the fitted dose curve; in most records, active means well fitted curve in the direction sought with a large enough effect; inconclusive means small, poorly fitted or top-dose-only effect, or another doubt; inactive means no such curve, though single readings can be large; an effect the other way counts as inactive or inconclusive.

CC(C)(C)OC(=O)C[C@H]1C/C=C\C[C@H](CC(=O)N[C@@H](CO)Cc2ccccc2)C(=O)N[C@H](C(C)(C)C)COC1=O	APEX1 inh 13µM (no result: RECQ1 inh, BLM helicase inh)
Oc1c(Cl)cc(Cl)cc1Sc1cc(Cl)cc(Cl)c1O	RECQ1 inh 40µM, BLM helicase inh inconclusive (no result: FEN1 inh)
COc1cccc(/C=N\NC(=O)c2ccc(Cn3cc(Br)c([N+](=O)[O-])n3)o2)c1O	BLM helicase inh 31.6µM
CCN(CCCNC(=O)c1cc2c(Cl)nc3ccccc3c2s1)Cc1ccccc1	FEN1 inh inconclusive (no result: RECQ1 inh, APEX1 inh)
CC(=O)NC1=NC(=O)/C(=C/c2cn(C(C)=O)nc2-c2ccccc2)S1	FEN1 inh inconclusive (no result: TDP1 inh)
NC1=NC(=O)C(=Cc2ccccc2)S1	none (no result: TDP1 inh, RECQ1 inh, APEX1 inh, BLM helicase inh)
O=C(O)c1ccc(Cl)c(S(=O)(=O)N2CCCC2)c1	TDP1 inh 50.1µM, APEX1 inh 28.2µM
Cc1c(O)c2ccccc2oc1=O	none (no result: TDP1 inh)
CCOc1ccccc1/C=N/NC(=O)c1c(C)nc2ccc(Br)cn12	none (no result: TDP1 inh, RECQ1 inh)
O=[N+]([O-])c1ccc(Nc2nc(NC3CCCCC3)nc(N3CCCC3)n2)cc1	BLM helicase inh 28.2µM
COc1cccc(Cn2c(=O)cnc3cnc(OCc4ccccc4)nc32)c1	none (no result: TDP1 inh, FEN1 inh)
CCOc1ccc2c(c1)C(NC(C)=O)C(=O)N2CCN1CCOCC1 (configuration not stated)	FEN1 inh 39.8µM (no result: TDP1 inh, RECQ1 inh)
Cc1ccc(C)c(S(=O)(=O)Nc2cc(SCC(=O)O)c(O)c3ccccc23)c1	FEN1 inh 56.2µM, BLM helicase inh 15.8µM
Cc1ccc(NC(=O)COc2ccccc2C(=O)Nc2ccccc2)cc1	none (no result: TDP1 inh, RECQ1 inh, APEX1 inh, BLM helicase inh)
COc1cc(O)c2c(=O)cc(-c3ccc(OC)c(-c4c(O)cc(O)c5c(=O)cc(-c6ccc(O)cc6)oc45)c3)oc2c1	none (no result: FEN1 inh)
CCCn1c(=O)c(C(=O)NCCCc2ccccc2)c(O)c2ccccc21	none (no result: RECQ1 inh)
C#CCOCCOCCOCCNc1nc(N2CCN(C(=O)CCCCCCCCCCNC(=O)Cn3cc(CCCCCN)nn3)CC2)nc(N2CCN(C(=O)CCCCCCCCCCNC(=O)[C@H]([C@@H](C)CC)n3cc(CCCCN=C(N)N)nn3)CC2)n1	FEN1 inh 20µM, APEX1 inh inconclusive (no result: RECQ1 inh, BLM helicase inh)
COc1c(O)c(O)cc2c1oc1c3ccccc3oc(=O)c21	RECQ1 inh 11µM, APEX1 inh 28µM, BLM helicase inh 14µM (no result: FEN1 inh)
CCn1c(=O)c(C(=O)NCCCc2ccccc2)c(O)c2ccccc21	TDP1 inh 56.2µM (no result: RECQ1 inh)
O=C(CSc1nnc(CNC(=O)c2c(F)cccc2F)o1)NCc1ccco1	TDP1 inh 50µM, APEX1 inh 11µM (no result: RECQ1 inh)
Cc1cc(-c2ccc(S(=O)(=O)Nc3cccc(Cl)c3C)cc2)on1	none (no result: RECQ1 inh, APEX1 inh)
CC(C)(C)[C@H]1COC(=O)[C@H](NC(=O)OCC2c3ccccc3-c3ccccc32)C/C=C\C[C@@H](CC(=O)N[C@@H](CO)Cc2ccccc2)C(=O)N1	APEX1 inh 24µM (no result: RECQ1 inh, BLM helicase inh)
COc1ccc(-c2c(-c3ccc(OCC(=O)NN)cc3O)n[nH]c2C(F)(F)F)cc1	BLM helicase inh 12.6µM
Fc1ccccc1Cn1c(-c2ccccc2)nc2ccccc21	none (no result: RECQ1 inh, APEX1 inh)
Cn1c2ccsc2c2cnn(Cc3ccccc3F)c(=O)c21	none (no result: FEN1 inh, RECQ1 inh, APEX1 inh, BLM helicase inh)
Nc1nc2c(nc(Br)n2[C@@H]2O[C@H]3COP(=O)(O)O[C@H]3[C@@H]2O)c(=O)[nH]1	none (no result: FEN1 inh)
O=C(NNC(=O)c1cc(-c2ccco2)nc2ccccc12)c1ccccc1	none
COc1ccc(C(=O)N(Cc2ccccc2)Cc2cccs2)c(O)c1	none (no result: FEN1 inh, RECQ1 inh, APEX1 inh, BLM helicase inh)
O=C(N/N=C/c1cc([N+](=O)[O-])ccc1O)c1cccc(NC(=O)c2cccc(Cl)c2)c1	TDP1 inh 56µM (no result: RECQ1 inh)
COc1cc(C2Nc3cccc4cccc(c34)N2)ccc1OC(C)=O	FEN1 inh 40µM
NC(=O)Nc1ccc(/C=C2\C=Cc3ccccc32)cc1	none (no result: TDP1 inh, RECQ1 inh, APEX1 inh, BLM helicase inh)
Cc1ccc(CNC(=O)c2sc3nc4n(c(=O)c3c2C)CCCC4)cc1	none (no result: RECQ1 inh, APEX1 inh)
O=[N+]([O-])c1ccc(Nc2nc(N/N=C/c3cccc(F)c3)nc(N3CCCC3)n2)cc1	APEX1 inh inconclusive
CC(=O)N1CCOc2cc(S(=O)(=O)Nc3cccc(C(F)(F)F)c3)c(Cl)cc21	TDP1 inh 11µM (no result: RECQ1 inh)
COc1ccc(-c2c(-c3ccc(OCC(=O)NN)cc3O)n[nH]c2C)cc1OC	none (no result: TDP1 inh, RECQ1 inh)
COc1ccc(Cn2c(C)nc3c(c(=O)c4ccccc4n3C)c2=O)cc1	FEN1 inh inconclusive
Cc1ccc(/C=C2/Sc3ccc(C(=O)NCc4ccccn4)cc3NC2=O)cc1	TDP1 inh 32µM (no result: RECQ1 inh)
COc1cc(/C=C2\C(=O)N(CCC#N)N=C2C)ccc1OCC(=O)Nc1ccccc1	FEN1 inh inconclusive
Fc1ccc(NCc2ccccc2-c2nnc(-c3ccccc3Cl)o2)cc1Cl	none (no result: RECQ1 inh, APEX1 inh)
O=C(O)c1cc(S(=O)(=O)N2CCN(S(=O)(=O)c3ccc4ccccc4c3)CC2)ccc1Br	TDP1 inh 35.5µM (no result: RECQ1 inh, BLM helicase inh)
COc1ccc(/C=C/C(=O)O)cc1S(=O)(=O)NC1CCS(=O)(=O)C1 (configuration not stated)	TDP1 inh 50.1µM
C#CCOCCOCCOCCNc1nc(N2CCN(C(=O)CCCCCCCCCCNC(=O)[C@H]([C@@H](C)CC)n3cc(CCCCN=C(N)N)nn3)CC2)nc(N2CCN(C(=O)CCCCCCCCCCNC(=O)[C@H](CCCCN)n3cc(C)nn3)CC2)n1	FEN1 inh 25.1µM, APEX1 inh inconclusive (no result: RECQ1 inh, BLM helicase inh)
CC1CCCCN1C(=O)c1cnn2c1NC(=C1CC1)C=C2C(F)F (configuration not stated)	none (no result: TDP1 inh, RECQ1 inh, APEX1 inh, BLM helicase inh)
COC(=O)c1sc(N2C(=O)c3oc4ccccc4c(=O)c3C2c2ccc(O)cc2)nc1C (configuration not stated)	none (no result: RECQ1 inh, APEX1 inh)
COc1cccc(/C=N/Nc2nc(Nc3ccc([N+](=O)[O-])cc3)nc(N3CCCC3)n2)c1O	RECQ1 inh inconclusive, BLM helicase inh 28.2µM

Screening data: PubChem BioAssay, National Center for Advancing Translational Sciences (NCATS)
